# Screening data as filed in PubChem BioAssay.
# Hits are enriched below; roughly 7.5% of the tested compounds scored in any of these assays.
# Rab9 promoter act: Rab9 promoter activation. Potency, µM (top dose mostly 9.22 µM), for the others: top-dose activation, negative = inhibition, most hits filed as activators. 320,000 tested, 2.8% active. Huh7 Rab9 promoter-luciferase reporter, luminescence, 24 h. AID 485297; further: % of control where 0% means no effect; nearly all actives have a fitted effect of over 60% in size
#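 Cells were plated at 1500 per well in reduced-serum medium with 10% FBS and left 2 h. Compound in DMSO was then added for 24 h at 37 °C. Reporter signal was read by luminescence after 10 min with luciferase detection reagent.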
# FLuc modulator: firefly luciferase modulation, counter-screen for miR-21 project; 360,000 tested, 6.9% active; P08659; AID 588342; Potency, µM (top dose mostly 57.5 µM), for the others: top-dose activity change, negative = inhibition, hits mostly inhibitors; purified FLuc, Km substrates, luminescence inhibition;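 further: plate controls were vehicle for no effect and reference inhibitor for full effect; nearly all actives have a fitted effect of over 55% in size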
# Target sequence (P08659 whole entry, looked up): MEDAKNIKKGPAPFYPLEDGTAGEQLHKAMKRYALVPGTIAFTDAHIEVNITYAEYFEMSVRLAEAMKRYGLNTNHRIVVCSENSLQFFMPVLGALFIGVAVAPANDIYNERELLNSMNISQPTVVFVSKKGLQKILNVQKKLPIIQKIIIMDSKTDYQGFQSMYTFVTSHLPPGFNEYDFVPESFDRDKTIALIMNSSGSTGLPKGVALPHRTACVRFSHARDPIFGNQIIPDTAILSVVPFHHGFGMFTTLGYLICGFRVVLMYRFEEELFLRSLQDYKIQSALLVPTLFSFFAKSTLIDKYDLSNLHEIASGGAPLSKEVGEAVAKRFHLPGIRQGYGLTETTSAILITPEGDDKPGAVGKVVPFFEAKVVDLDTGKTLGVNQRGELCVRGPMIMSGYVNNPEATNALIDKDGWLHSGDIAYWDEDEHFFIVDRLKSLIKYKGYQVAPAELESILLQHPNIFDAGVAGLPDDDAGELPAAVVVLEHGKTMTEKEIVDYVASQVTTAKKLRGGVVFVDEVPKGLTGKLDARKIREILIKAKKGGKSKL
#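 Purified P. pyralis luciferase, 10 nM final, with Km-level 10 uM D-luciferin and 10 uM ATP in 50 mM Tris acetate pH 7.5, 10 mM Mg acetate, 0.01% Tween-20, 0.05% BSA; 6-point qHTS titration about 60 µM downward; luminescence read.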
# ELG1 genotox: induces genotoxicity in HEK293T cells with luciferase-tagged ELG1 | HEK293T ELG1-luciferase reporter, luminescence, 16 h | Potency, µM (series often up to 46 µM), inactives show at the highest dose activity change, positive = activation, actives largely listed as activators | 330,000 tested, 1.3% active | AID 504466; further: % of control where 0% means no effect; nearly all actives have a fitted effect of over 60% in size
#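 HEK293T cells expressing luciferase-tagged ELG1 were treated with compound or DMSO for 16 hr at 37°C. Luciferase activity was then read after 30 min with ONE-Glo at room temperature; rising signal flags genetic stress.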
# NPC1 promoter act: NPC1 promoter activation; 320,000 tested, 2.4% active; Potency, µM (top dose mostly 9.22 µM), for the others: at the highest dose activation, usual class: activators; Huh7 NPC1 promoter luciferase reporter, 24 h; further: % of control where 0% means no effect; nearly all actives have a fitted effect of over 60% in size
#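 Stably transfected Huh7 (NPC1 promoter→luciferase), 1500 cells/well in Opti-MEM + 10% FBS, 2 h settle, then compound 24 h at 37 °C. Luminescence after 10 min with Amplite reagent.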
# SMN2 splice enh: increases expression of the SMN2 splice variant. 210,000 tested, 2.8% active. AID 1458. Potency, µM (doses to about 46.1 µM), for inactives: at the top dose activity change, positive = activation, actives largely listed as activators. HEK293 SMN2-luciferase splicing reporter, luminescence, 30-36 h; further: % of control where 0% means no effect; nearly all actives have a fitted effect of over 55% in size
#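 qHTS luciferase splicing reporter: luminescence rises when SMN2 exon 7 is included in transfected HEK293 cells. Compound exposure lasted 30-36 h at 37C, with 4.5 mM final sodium butyrate as control, followed by a ONE-Glo read.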
# Numbers without * were called inactive; u = inconclusive; x = no result given; [ ] = dose if it differs, or a comment. The call rests on the fitted dose curve; in most records, active means well fitted curve in the direction sought with a large enough effect; inconclusive means small, poorly fitted or top-dose-only effect, or another doubt; inactive means no such curve, though single readings can be large; an effect the other way counts as inactive or inconclusive. Potency means the concentration at half of the fitted maximal effect.
SMILES,Rab9 promoter act,FLuc modulator,ELG1 genotox,NPC1 promoter act,SMN2 splice enh
CC1=NN(c2ccccc2)C(=O)/C1=C\C=C\c1ccccc1,-1%,17µM*,-15%,-4%,x
Oc1[nH]c2ccccc2c1N=Nc1c(F)c(F)c(Cl)c(F)c1F,u,-3%,4%,24%,x
O=C(Nc1cccc([N+](=O)[O-])c1)c1[nH]ncc1Cl,4µM*,17µM*,u,3.2µM*,11µM*
CCc1ccc(OCC(=O)Nc2cc(S(=O)(=O)CC)ccc2O)cc1,-10%,24µM*,-2%,-2%,-11%
O=C(CN1CCN(C(=O)C2CCN(C(=O)/C=C/c3ccccc3)CC2)CC1)Nc1ccccc1Cl,28%,u,0%,u,x
Cn1cc2cc(NC(N)=S)ccc2n1,0%,0%,-1%,0%,7%
Clc1ccc(Cn2ccc(C3CC3)n2)cc1,-29%,u,14%,8%,x
O=c1c2cc(F)ccc2sn1-c1ccccc1,1%,u,-2%,12%,x
CC1CCN(C(=O)CSc2nc3ccccc3[nH]2)CC1,3.2µM*,24µM*,u,2.5µM*,16µM*
CCCn1c(-c2ccc(F)cc2)nc2c(NCCN3CCOCC3)nc(C)nc21,x,x,x,x,-2%
CCCCC/C=C\C/C=C\CCCCCCCCCC(=O)NCCCC(=O)O,x,x,x,x,1%
COc1ccc(-c2ccc(-c3nnc(-c4ccncc4)o3)cc2)cc1,20%,u,4%,20%,-23%
COC(=O)C1=C(C(=O)OC)[C@@H]2N(Cc3ccccc3)c3ccccc3[C@@]23C[C@@H](C(=O)OC)N(S(=O)(=O)c2ccc(C)cc2)C3=N1,x,x,x,x,-6%[9.22 µM]
Fc1cccc(F)c1/C=C/c1ccc2ccccc2n1,4µM*,0.27µM*,0.58µM*,u,x
Oc1ccc(/C=C/c2ccnc3ccccc23)cc1,17%,24µM*,11%,10%,21%
C/C(=N\Nc1ccc(C(=O)O)cc1)c1ccc(Br)cc1,0.089µM*,0.19µM*,u,u,x
CCOc1ccccc1CN(CCc1ccc2c(c1)OCO2)Cc1cc(OC)c(OC)cc1OC,x,-6%,x,x,-28%
Cc1ccc(NC(=O)C2OCCc3ccccc32)cc1Cl (stereo not given),11%,24µM*,11%,7%,2%
CCOc1ncccc1C(=O)OCC(=O)c1ccccc1,-3%,u,-1%,-3%,9%
Cc1ccc(NC(=O)CSc2nnc(-c3cccs3)o2)cc1S(=O)(=O)N(C)C,3.5µM*,4%,u,u,u
O=C(/C=C/c1ccncc1)c1cc(Cl)ccc1O,-1%[1.84 µM],4%,1%,1%,x
CCN(C(=O)C1CCCN1S(=O)(=O)c1ccc2c(c1)n(C)c(=O)c(=O)n2C)c1ccccc1 (stereo not given),-2%,-2%,0%,-4%,x
CCCCCCNS(=O)(=O)c1nc2nc(C)cc(C)n2n1,1%,2%,-15%,1%,10%
O=C(Nc1cccc(Cl)c1N1CCCC1)c1cccc(-c2cc3ccccc3oc2=O)c1,u,u,0%,u,8%
Cc1ccc(/C=C/C(=O)Nc2cccnc2)o1,u,24µM*,0%,26%,u
SMILES,Rab9 promoter act,FLuc modulator,ELG1 genotox,NPC1 promoter act,SMN2 splice enh
Cc1cccc(NC(=O)c2cnc3ccccn3c2=O)c1,0.32µM*,0.67µM*,0.41µM*,0.63µM*,0.71µM*
CCc1ccc(NC(=O)Nc2ccccc2OCc2cc(=O)n3ccccc3n2)cc1,x,0.21µM*,x,x,x
Cc1ccc(N=Nc2c(N)[nH]n3c(=O)cc(-c4ccccc4)nc23)cc1,-3%,9.5µM*,2%,1%,-74%
CCCCn1nc(C(=O)N(CC(C)C)c2c(N)n(CCCC)c(=O)[nH]c2=O)c2ccccc2c1=O,-3%,0%,-1%,0%,x
CNc1cnn(-c2ccc(C)cc2)c(=O)c1Cl,3.2µM*,13µM*,u,1.6µM*,11µM*
CCCc1cc(=O)[nH]c(SCC(=O)Nc2nc3ccc(OCC)cc3s2)n1,1%,u,6%,3%,x
Cc1ccccc1NC(=S)c1ccc2ccccc2n1,-2%,13µM*,u,23%,x
